This note sets out measurements from PubChem BioAssay.

Active and inactive are the calls of the source. Unless noted, no rule for the calls is given here.

Assay [1] concerns Wnt5a (protein binding on small-molecule microarray). Put plainly: small molecules binding Wnt5a protein – biophysical, small-molecule microarray, 635/667 nm fluorescence, primary screen (AID 1142).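 Also: fluorescence read at 667 nm with signal to noise per printed feature.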 As to conditions: 635 nm fluorescence, higher = more signal.
Assay [2] can be described thus: ATP-based viability of Huh7 replicon cells – cell-based, CellTiter-Glo luminescence, basal, 48 h, cytotoxicity control for HCV replication inhibitor project, primary screen (AID 1143).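 Also: Huh7 hepatoma cells carrying a hepatitis C replication reporter with no stimulus; test concentration not given here.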 As to conditions: higher = more signal, called active from +8 up or from −8 down. For orientation: In antiviral work, replicon cells carry a viral genome segment that copies itself.
Assay [3] is described as follows: Pseudomonas biofilm growth suppression – PAO1 strain, BacTiter-Glo luminescence, LB-PBS, primary screen (AID 1144). The conditions noted are these: P. aeruginosa PAO1 biofilm, 12 h, higher = more signal.
Assay [4] can be described thus: basal CRE-LacZ reporter activity in PC12 – cell-based, unstimulated, primary screen (AID 1145). The conditions noted are these: no forskolin, luminescence, 4.5 h, higher = more signal, called active from +8 up or from −8 down.
Assay [5] can be described thus: forskolin-driven CRE-LacZ activity in PC12 – cell-based, CRE-LacZ reporter, forskolin-stimulated, primary screen (AID 1146).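 Also: PC12 cells with 6xCRE LacZ reporter stimulated by forskolin 10 µM; beta-galactosidase reporter signal reflecting CREB driven transcription.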 As to conditions: luminescence, 4.5 h, higher = more signal, called active from +8 up or from −8 down.
The target of assay [6] is Streptavidin (Streptomyces avidinii) (UniProt P22629). The assay can be described thus: compounds binding control protein streptavidin – biophysical, small-molecule microarray, 635/667 nm fluorescence, artefact control for SMM compound annotation, primary screen (AID 1147).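 Also: signal reflects streptavidin binding to arrayed compounds as a control protein.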 As to conditions: higher = more signal.
Chain of Streptavidin (Streptomyces avidinii) (P22629 whole entry, looked up): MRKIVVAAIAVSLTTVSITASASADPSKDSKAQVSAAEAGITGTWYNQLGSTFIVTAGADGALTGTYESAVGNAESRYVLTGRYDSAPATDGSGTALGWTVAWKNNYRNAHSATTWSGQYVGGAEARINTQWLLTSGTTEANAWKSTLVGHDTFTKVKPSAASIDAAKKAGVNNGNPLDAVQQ
A short description of assay [7]: probe aInhba binding on compound microarray – biochemical, small-molecule microarray, 635/667 nm fluorescence, primary screen (AID 1148).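 Also: score merges 667nm spot fluorescence with signal-to-noise for antibody binding to printed compounds.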 The conditions noted are these: higher = more signal.
The target in assay [8] is Torsin-1A (Homo sapiens) (UniProt O14656). Put plainly: TOR1A wild-type binding on microarray – cell lysate, small-molecule microarray, lysate, 635/667 nm, primary screen (AID 1149). As to conditions: COS7 hTOR1A-WT lysate, 635 nm fluorescence, higher = more signal.
Chain of Torsin-1A (Homo sapiens) (O14656 whole entry, looked up): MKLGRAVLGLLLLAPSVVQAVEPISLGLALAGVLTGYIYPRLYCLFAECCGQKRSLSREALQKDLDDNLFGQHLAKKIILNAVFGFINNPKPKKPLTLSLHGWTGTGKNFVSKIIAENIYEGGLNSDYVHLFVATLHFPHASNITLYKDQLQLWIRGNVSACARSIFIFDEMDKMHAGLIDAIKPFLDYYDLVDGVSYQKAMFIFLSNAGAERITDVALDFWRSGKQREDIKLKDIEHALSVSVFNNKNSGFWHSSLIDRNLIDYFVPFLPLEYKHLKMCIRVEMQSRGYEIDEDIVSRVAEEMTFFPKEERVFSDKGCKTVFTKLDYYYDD
Assay [9] has the same target. The assay can be described thus: torsin A mutant lysate binding on microarrays – cell lysate, small-molecule microarray, COS7 lysate, 635/667 nm fluorescence, primary screen (AID 1150).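 Also: score pools 667 nm emission and signal to noise measuring lysate protein binding.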 The conditions noted are these: COS7 hTOR1A mutant lysate, 635 nm fluorescence, higher = more signal.
The test system of assay [10] is Sonic hedgehog protein (Shh). The assay can be described thus: Sonic hedgehog microarray binding compounds – biochemical, small-molecule microarray, 635/667 nm fluorescence, primary screen (AID 1151).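 Also: Shh protein binding to compounds spotted on small-molecule microarray slides; score combines spot fluorescence intensity with signal-to-noise across triplicate slides.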 The conditions noted are these: 635 nm fluorescence, higher = more signal.
Assay [11] can be described thus: optical density shifts of acrAB sulA E. coli – strain DRC41, OD650, 48 h, E. coli filamentation inducer project, primary screen (AID 1152).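 Also: E. coli MC1000 strain DRC41 lacking acrAB efflux pump and sulA.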 As to conditions: higher = more signal, called active from +8 up or from −8 down.
Assay [12] is described as follows: probe aLefty1 binding on compound microarray – biochemical, small-molecule microarray, 635/667 nm fluorescence, primary screen (AID 1153).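 Also: score merges spot fluorescence with signal-to-noise ratio from the scanned slide images.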 As to conditions: higher = more signal.
Assay [13] in a line: plasmodial surface anion channel blockers, osmotic lysis – cell-based, P. falciparum Indochina, OD700, 1 h, primary screen (AID 1154). As to conditions: P. falciparum Indochina infected RBC osmotic lysis, higher = more signal, called active from +8 up or from −8 down.
Assay [14] is described as follows: plasmodial surface anion channel blockers, osmotic lysis – cell-based, P. falciparum Indochina, OD700, 2 h, primary screen (AID 1155).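 Also: lysis reports solute entry through the parasite surface anion channel PSAC.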 As to conditions: P. falciparum Indochina infected erythrocytes, higher = more signal, called active from +8 up or from −8 down.
Assay [15] is described as follows: changes in parasitized red cell lysis, either direction – P. falciparum Indochina, OD700, 3 h, PSAC antagonist project, primary screen (AID 1156). The conditions noted are these: P. falciparum-infected erythrocytes, osmotic lysis, higher = more signal, called active from +8 up or from −8 down.
Assay [16] is described as follows: plasmodial surface anion channel blockers, osmotic lysis – cell-based, P. falciparum Indochina, OD700, 18 h, primary screen (AID 1157). The conditions noted are these: P. falciparum Indochina infected erythrocytes, osmotic lysis OD700, 18 h; higher = more signal, called active from +8 up or from −8 down.
Assay [17] can be described thus: S6 kinase pathway phospho-S6 level changes – cell-based, A549, cytoblot, luminescence, serum-stimulated, primary screen (AID 1158).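 Also: serum-stimulated A549 lung adenocarcinoma cells; signal is phosphorylated S6 detected by cytoblot immunostaining with HRP secondary.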 The conditions noted are these: 5 h, higher = more signal.
Assay [18] addresses NADPH oxidase 2 (Homo sapiens) (UniProt P04839). Put plainly: compounds shifting NOX2 Amplex Red fluorescence – cell-based, HEK293-NOX2, PMA-stimulated, NOX inhibitor project, primary screen (AID 1159). Also: test concentration not given here. As to conditions: 45 min, higher = more signal, called active from +8 up or from −8 down.
Assay [19] deals with NADPH oxidase 4 (Homo sapiens) (UniProt Q9NPH5). The assay can be described thus: compounds shifting NOX4 Amplex Red fluorescence – cell-based, HEK293-NOX4, tetracycline-induced, NOX inhibitor project, primary screen (AID 1160). The conditions noted are these: HEK293-NOX4, Amplex Red H2O2 fluorescence, 45 min; higher = more signal, called active from +8 up or from −8 down.
Chain of NADPH oxidase 4 (Homo sapiens) (Q9NPH5 whole entry, looked up): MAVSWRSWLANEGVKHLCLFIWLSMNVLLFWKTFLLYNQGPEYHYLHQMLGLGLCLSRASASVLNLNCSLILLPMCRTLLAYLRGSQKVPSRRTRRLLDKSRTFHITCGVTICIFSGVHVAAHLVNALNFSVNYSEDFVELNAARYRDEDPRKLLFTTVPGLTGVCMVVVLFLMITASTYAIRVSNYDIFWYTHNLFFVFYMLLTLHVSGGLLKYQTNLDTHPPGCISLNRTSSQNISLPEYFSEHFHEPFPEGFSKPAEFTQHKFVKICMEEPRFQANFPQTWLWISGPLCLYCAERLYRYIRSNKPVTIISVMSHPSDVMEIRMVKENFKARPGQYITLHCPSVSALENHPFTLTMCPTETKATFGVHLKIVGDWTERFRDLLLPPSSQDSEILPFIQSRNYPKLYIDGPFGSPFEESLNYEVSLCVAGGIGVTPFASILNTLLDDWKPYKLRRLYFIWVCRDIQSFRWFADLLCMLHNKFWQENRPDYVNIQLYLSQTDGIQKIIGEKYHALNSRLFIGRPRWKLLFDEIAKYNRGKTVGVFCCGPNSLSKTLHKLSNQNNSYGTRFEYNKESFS
For assay [20], the target named is NADPH oxidase 5 (Homo sapiens) (UniProt Q96PH1). The assay can be described thus: compounds shifting NOX5 Amplex Red fluorescence – cell-based, HEK293-NOX5, NOX inhibitor project, primary screen (AID 1161). As to conditions: HEK293-NOX5, ionomycin, 45 min, higher = more signal.
Chain of NADPH oxidase 5 (Homo sapiens) (Q96PH1 whole entry, looked up): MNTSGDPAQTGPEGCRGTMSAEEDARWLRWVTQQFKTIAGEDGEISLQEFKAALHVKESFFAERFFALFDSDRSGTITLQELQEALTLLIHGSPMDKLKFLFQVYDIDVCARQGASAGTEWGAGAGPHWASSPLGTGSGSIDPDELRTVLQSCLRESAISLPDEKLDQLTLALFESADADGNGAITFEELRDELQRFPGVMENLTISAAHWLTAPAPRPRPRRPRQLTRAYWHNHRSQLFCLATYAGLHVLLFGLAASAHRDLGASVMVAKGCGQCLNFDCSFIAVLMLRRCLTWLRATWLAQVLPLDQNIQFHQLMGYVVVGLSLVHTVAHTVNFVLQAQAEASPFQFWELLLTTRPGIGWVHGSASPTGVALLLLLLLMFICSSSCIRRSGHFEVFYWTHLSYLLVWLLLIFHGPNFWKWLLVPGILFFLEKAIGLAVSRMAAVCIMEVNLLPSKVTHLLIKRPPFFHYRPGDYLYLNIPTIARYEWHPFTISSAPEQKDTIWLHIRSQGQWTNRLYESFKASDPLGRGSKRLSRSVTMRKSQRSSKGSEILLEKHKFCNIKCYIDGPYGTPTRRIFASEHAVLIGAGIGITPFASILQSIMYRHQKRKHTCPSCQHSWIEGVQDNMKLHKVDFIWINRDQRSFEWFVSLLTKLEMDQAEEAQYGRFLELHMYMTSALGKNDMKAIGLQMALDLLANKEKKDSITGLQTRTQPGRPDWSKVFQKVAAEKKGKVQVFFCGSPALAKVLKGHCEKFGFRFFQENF

Chain of NADPH oxidase 2 (Homo sapiens) (P04839 whole entry, looked up): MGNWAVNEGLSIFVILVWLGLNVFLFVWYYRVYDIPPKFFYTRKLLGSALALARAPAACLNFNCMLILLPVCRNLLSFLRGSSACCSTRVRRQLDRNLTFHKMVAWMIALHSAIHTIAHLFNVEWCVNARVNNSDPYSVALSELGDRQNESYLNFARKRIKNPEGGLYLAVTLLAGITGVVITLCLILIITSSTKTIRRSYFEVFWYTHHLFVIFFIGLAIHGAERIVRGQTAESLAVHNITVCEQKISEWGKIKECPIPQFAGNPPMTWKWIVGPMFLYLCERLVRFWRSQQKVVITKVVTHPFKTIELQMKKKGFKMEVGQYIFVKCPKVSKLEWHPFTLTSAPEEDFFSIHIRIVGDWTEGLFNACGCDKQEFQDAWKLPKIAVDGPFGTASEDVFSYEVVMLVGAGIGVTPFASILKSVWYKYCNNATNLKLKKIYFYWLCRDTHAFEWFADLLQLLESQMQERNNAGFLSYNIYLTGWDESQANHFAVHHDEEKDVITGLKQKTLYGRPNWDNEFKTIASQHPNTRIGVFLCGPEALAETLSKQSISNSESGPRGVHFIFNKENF

`C=C(CCCC)C(=O)CC[C@@H](OC(C)=O)c1ccc(OCCO)cc1`: the composite z-score in assay [1] is 0.791; in assay [6], -0.871; in [7] it was 0.0154; in assay [8] it was 1.34; in assay [9], 0.084; in [10], 1.52. Moreover, in assay [12], the composite z-score was determined as 0.0533. For the same molecule, the z-score was -0.742 (inactive) in [2]; -1.12 (inactive) in assay [3]; 0.653 (inactive) in [4]; -0.101 (inactive) in [5]; 0.0142 (inactive) in assay [11]; 7.67 (inactive) in assay [13]. Also, the z-score in assay [14] was 1.16 (inactive); in assay [15], 0.888 (inactive); in assay [16], 0.455 (inactive); in [17], -0.222; in assay [18] it was -1.4 (inactive); in assay [19], -1.4 (inactive). Besides, the z-score in assay [20] is -1.87.

Take `COc1ccc(C(=O)Nc2ccc(CN3C(=O)[C@]4(O[C@H](CC(=O)N(CCO)Cc5ccccc5)[C@@H]([Si](C)(C)c5ccc(OC)cc5)[C@@H]4C)c4ccccc43)cc2)cc1`: the composite z-score in assay [1] was 0.334; in assay [6], -0.138; in [7], -0.128; in [8], 0.689; in [9], -0.0595; in [10], 1.94. In assay [12], this molecule came in with a composite z-score of -0.142. Also, the z-score in assay [2] is -4.06 (inactive); in assay [3], 0.52 (inactive); in [4], 0.339 (inactive); in [5], -0.221 (inactive); in [11], 0.863 (inactive); in assay [13] it was 4.94 (inactive). Also, the z-score in [14] was 1.89 (inactive); in assay [15], 0.439 (inactive); in assay [16] it was 1.02 (inactive); in assay [17], 0.383; in assay [18], 0.658 (inactive); in assay [19], 0.801 (inactive). Moreover, in assay [20], the z-score was found to be 3.23.

For `CC1C2C(CCCO)=CC(C3C(=O)N(C)C(=O)C23)N1Cc1cccc(OC(F)(F)F)c1` (stereo not given), the composite z-score in assay [1] was 0.164; in assay [6], 2.22; in assay [7], 0.143; in assay [8] it was 0.76; in [9] it was 1.47; in [10] it was 0.113. This molecule also gave a composite z-score in assay [12] of -0.0083. The z-score was -0.293 (inactive) in assay [2]; 0.403 (inactive) in assay [3]; -0.0142 (inactive) in assay [4]; -0.733 (inactive) in [5]; 0.337 (inactive) in assay [11]; 1.38 (inactive) in [13]. In addition, the z-score in assay [14] was 0.938 (inactive); in assay [15], 1.07 (inactive); in assay [16], 0.528 (inactive); in [17], 1.04; in [18] it was 0.733 (inactive); in [19], -0.702 (inactive). Moreover, the z-score in assay [20] amounted to 0.455.

`CC(C)C[C@H]1NC(=O)CNC(=O)[C@@]23C(=O)N[C@@H](Cc4ccccc4)C2[C@H](C)[C@@]2(C)O[C@H]2C3/C=C/C/C=C\CNC1=O` (stereo not given in full): the composite z-score was -0.0443 in assay [1]; -0.185 in assay [6]; -0.0719 in assay [7]; -0.0633 in assay [8]; 0.129 in [9]; 1.93 in [10]. The molecule further had a composite z-score in assay [12] of -0.103. For the same molecule, the z-score in [2] is 0.0643 (inactive); in assay [3] it was -0.0124 (inactive); in [4], 0.483 (inactive); in [5], 0.201 (inactive); in assay [11], -0.592 (inactive); in [13] it was 0.392 (inactive). Moreover, the z-score in [14] was 0.41 (inactive); in [15], -0.352 (inactive); in assay [16], -0.0621 (inactive); in [17], 0.662; in assay [18], 0.429 (inactive); in assay [19], 1.21 (inactive). Moreover, the z-score in assay [20] was -0.495.

As to `COc1ccc(CCNC(=O)[C@@]2(C)c3ccccc3C(=O)N(Cc3ccc(OC(F)(F)F)cc3)[C@H]2c2ccc(CO)cc2)cc1`, the composite z-score in assay [1] is 0.887; in assay [6], -0.535; in assay [7], -0.166; in assay [8] it was 0.43; in assay [9], 1.43; in [10] it was 1.23. The molecule also displayed a composite z-score in [12] of -0.588. Also, the z-score in [2] is -4.18 (inactive); in assay [3] it was 0.175 (inactive); in [4], -0.179 (inactive); in [5], 0.175 (inactive); in assay [11], -0.933 (inactive); in assay [13], 7.22 (inactive). Moreover, the z-score is 1.67 (inactive) in assay [14]; 1.79 (inactive) in assay [15]; 1.16 (inactive) in [16]; 0.029 in [17]; -0.61 (inactive) in assay [18]; -0.547 (inactive) in [19]. Also, in [20], the z-score is -1.23.
